Sampled rows, rich in hits. Any-hit rate of the full collection: about 0.84%.
PPARg SRC2 recr – PPARgamma-driven SRC-2 recruitment agonism; PPARgamma LBD-SRC-2 recruitment, biochemical; activation, % at 8 µM; 200,000 tested, 0.34% active
Target sequence (P37231 whole entry, looked up, the tested form may be a part): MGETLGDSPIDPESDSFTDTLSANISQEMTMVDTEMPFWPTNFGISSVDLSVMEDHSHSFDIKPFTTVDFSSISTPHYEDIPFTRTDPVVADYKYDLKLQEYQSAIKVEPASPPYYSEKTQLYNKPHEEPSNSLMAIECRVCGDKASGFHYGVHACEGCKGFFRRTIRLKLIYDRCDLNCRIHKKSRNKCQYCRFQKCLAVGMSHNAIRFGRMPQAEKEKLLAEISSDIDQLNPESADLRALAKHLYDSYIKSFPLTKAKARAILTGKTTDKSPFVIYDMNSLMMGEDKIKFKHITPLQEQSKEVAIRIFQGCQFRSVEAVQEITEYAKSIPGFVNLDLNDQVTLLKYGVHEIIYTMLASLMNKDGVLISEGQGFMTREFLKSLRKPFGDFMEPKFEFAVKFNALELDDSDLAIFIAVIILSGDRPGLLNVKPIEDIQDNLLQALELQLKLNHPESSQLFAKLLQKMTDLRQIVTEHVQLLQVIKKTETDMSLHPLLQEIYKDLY
TR-FRET SRC-2 ct – counter-screen for PPARgamma SRC-2 recruitment agonists: TR-FRET artefact | stronger effect = higher value | TR-FRET ratio at 8 µM | AID 1049 | 200,000 tested, 0.4% active; in the data active means TR-FRET ratio above about 2000
PPARg SRC-3 ag – PPARgamma-driven SRC-3 recruitment agonism; P37231; biochemical PPARgamma/SRC-3 coactivator recruitment assay; activation, % at 8 µM; 200,000 tested, 0.26% active; in the data active means activation above about 23%
SRC3 TRFRET art – counter-screen for PPARgamma SRC-3 recruitment agonists: TR-FRET artefact; TR-FRET ratio at 8 µM; PPARgamma/SRC-3 format; stronger effect = higher value; 99,000 tested, 0.39% active; in the data active means TR-FRET ratio above about 2000
PPARg SRC1 recr – PPARgamma-driven SRC-1 recruitment agonism; P37231; PPARgamma-SRC-1 coactivator recruitment biochemical assay; activation, % at 8 µM; 200,000 tested, 0.41% active; AID 631; in the data active means activation above about 19%
SRC1 TRFRET art – TR-FRET artefact, counter-screen to PPARgamma/SRC-1 agonist assay; TR-FRET detection artefact counter-screen, emission ratio; stronger effect = higher value; TR-FRET ratio at 8 µM; 99,000 tested, 0.34% active; in the data active means TR-FRET ratio above about 2300
PPARg SRC2 ag – confirmation of agonists of SRC-2 recruitment by human PPARgamma; biochemical SRC-2 recruitment by PPARgamma; shares compounds with PPARg SRC-3 ag; activation, % at 8 µM; 790 tested, 52% active
PPARg SRC1 ag – human PPARgamma SRC-1 recruitment agonism, confirmation; shares compounds with PPARg SRC-3 ag; PPARgamma–SRC-1 coactivator recruitment biochemical assay; activation, % at 8 µM; 790 tested, 43% active; AID 1300; in the data active means activation above about 20%
PPARg SRC3 ag – confirmation of agonists of SRC-3 recruitment by human PPARgamma. biochemical PPARgamma-SRC-3 coactivator recruitment, agonist mode. activation, % at 8 µM. shares compounds with PPARg SRC-3 ag. 790 tested, 29% active; in the data active means activation above about 24%
A number is an active result; – = inactive; · = no result given; ! = not active in a repeat. Unless noted, no stated cut-off is given here; in the data, active means activation above about 22%; inactive means the rest.

SMILES | PPARg SRC2 recr | TR-FRET SRC-2 ct | PPARg SRC-3 ag | SRC3 TRFRET art | PPARg SRC1 recr | SRC1 TRFRET art | PPARg SRC2 ag | PPARg SRC1 ag | PPARg SRC3 ag
Cc1c(C(=O)/C=C/c2cccs2)oc2ccc(F)cc12 | – | 2116 | – | · | 28 | · | – | – | –
Cc1onc(-c2ccccc2Cl)c1C(=O)Nc1nnc(-c2ccc(F)cc2)s1 | 22.0 | – | 32.2 | · | – | · | – | – | –
COc1cccc(-c2cc3c(=O)n(-c4ccccc4)c(=S)[nH]c3s2)c1 | 31 | 1988 | – | · | 23 | · | – | – | –
S=c1[nH]nc(-c2cccc(Br)c2)o1 | 108.0 | 4187 | 150.2 | · | 93.8 | · | 68.1 | 48.1 | 47.9
Cc1cc(C)n(-c2ccc(C(=O)OCC(=O)Nc3ccc(Cl)cc3[N+](=O)[O-])cc2)n1 | – | – | – | – | – | – | · | · | ·
Cc1ccc(-c2n[nH]c(=S)n2C)cc1Cl | – | – | – | – | 26 | – | – | – | –
Cc1cc2cc3c(cc2nc1SCc1ccc(C(=O)O)cc1)OCCO3 | – | – | – | – | – | – | · | · | ·
CCCCn1c(=S)[nH]c2c(oc3ccc(Cl)cc32)c1=O | – | – | – | · | 22 | · | – | – | –
O=C(COc1ccc2ccccc2c1Br)NNC(=O)Nc1ccccc1 | 28.4 | 2408 | 25.7 | · | 21.1 | · | – | – | –
Cc1cc(S(=O)(=O)N2CCN=C2c2ccccc2)c(Cl)cc1Cl | – | – | – | – | – | – | · | · | ·
N#Cc1cc2c(nc1SCc1ccccc1)CCCCC2 | 35 | 1973 | – | · | – | · | 37 | 33 | 24
CCC(/C=C1\Sc2ccc(OC)cc2N1CCO)=C\c1sc2ccc(OC)cc2[n+]1CCO | – | – | – | – | 23 | – | – | – | –
O=C(COc1ccc(/C=N/NC(=O)C(=O)N2CCCCCC2)cc1)Nc1ccccc1Cl | – | – | – | – | – | – | · | · | ·
CC(Sc1ccc2ccccc2n1)C(=O)O (stereo not drawn) | 23 | 2286 | 37 | · | 30! | · | 26 | – | –
O=C(O)C1=C[C@H](c2csc3ccccc23)C[C@H](OCc2ccc(CO)cc2)O1 | – | – | – | – | 24 | – | – | – | –
Oc1ccc(N=Cc2ccc(-c3cccs3)s2)cc1 | 26 | – | – | · | 37 | · | 53 | 46 | 30
C=CCOc1ccc(C2C(C(=O)c3ccco3)=C(O)C(=O)N2c2nnc(C)s2)cc1 (stereo not drawn) | 25.0 | 2019 | – | – | – | – | 25.8 | 24.0 | –
COc1cc(C2C(C(C)=O)=C(O)C(=O)N2CCN(C)C)ccc1O (stereo not drawn) | – | – | – | · | – | · | · | · | ·
Cc1cc(-c2ccccc2)nc2cc(C(=O)NCc3ccco3)nn12 | – | – | – | – | – | – | · | · | ·
O=C(Nc1ccncc1)c1cncc(Br)c1 | – | – | – | · | – | · | · | · | ·
C=CCNC(=O)C(=O)N/N=C/c1ccco1 | – | – | – | – | – | – | · | · | ·
Cc1ccc(/C=N/NC(=O)c2ccoc2C)s1 | – | – | – | – | – | – | · | · | ·
CCCCOc1ccc(C(C)NC(=O)C2CCCN(S(=O)(=O)CCC)C2)cc1 (stereo not drawn) | – | – | – | – | – | – | · | · | ·
COc1cccc(CNC(=O)CCSCc2ccccc2F)c1 | – | – | – | – | – | – | · | · | ·
COc1ccc(NC(=O)C2CCCN(S(=O)(=O)c3c(C)[nH]c(=O)[nH]c3=O)C2)cc1Cl (stereo not drawn) | – | – | – | – | – | – | · | · | ·
Cc1ccc2[nH]c(=O)c(CN(CC3COCCO3)C(=O)Nc3ccccc3F)cc2c1 (stereo not drawn) | – | – | – | – | – | – | · | · | ·
O=C(CNC(=S)N(CCCN1CCOCC1)Cc1cccs1)N1CCCCCC1 | – | – | – | – | – | – | · | · | ·
COc1ccccc1C1C(C(=O)c2cc3ccccc3o2)=C(O)C(=O)N1CCN(C)C (stereo not drawn) | – | 1988 | – | · | 19.8 | · | – | – | –

Assay outcomes: PubChem BioAssay, The Scripps Research Institute Molecular Screening Center
